According to PubChem BioAssay (NCATS):
Values without a mark were called inactive. Records with an inconclusive call do not appear. A call without a number means that no potency is given here. The source made the active and inactive calls. Unless noted, the call rests on the fitted dose curve; in most records, active means well fitted curve in the direction sought with a large enough effect; inconclusive means small, poorly fitted or top-dose-only effect, or another doubt; inactive means no such curve, though single readings can be large; an effect the other way counts as inactive or inconclusive.

What was measured:
[1] = biological target: Lysosomal acid glucosylceramidase (Homo sapiens) (UniProt P04062); test: Glucocerebrosidase-p2 (AID 348; in the data active means potency below about 10 µM; further: potency means the concentration at half of the fitted maximal effect); settings: purified GBA, blue fluorogenic substrate, 40 min
Lysosomal acid glucosylceramidase (Homo sapiens), sequence (P04062 whole entry, looked up): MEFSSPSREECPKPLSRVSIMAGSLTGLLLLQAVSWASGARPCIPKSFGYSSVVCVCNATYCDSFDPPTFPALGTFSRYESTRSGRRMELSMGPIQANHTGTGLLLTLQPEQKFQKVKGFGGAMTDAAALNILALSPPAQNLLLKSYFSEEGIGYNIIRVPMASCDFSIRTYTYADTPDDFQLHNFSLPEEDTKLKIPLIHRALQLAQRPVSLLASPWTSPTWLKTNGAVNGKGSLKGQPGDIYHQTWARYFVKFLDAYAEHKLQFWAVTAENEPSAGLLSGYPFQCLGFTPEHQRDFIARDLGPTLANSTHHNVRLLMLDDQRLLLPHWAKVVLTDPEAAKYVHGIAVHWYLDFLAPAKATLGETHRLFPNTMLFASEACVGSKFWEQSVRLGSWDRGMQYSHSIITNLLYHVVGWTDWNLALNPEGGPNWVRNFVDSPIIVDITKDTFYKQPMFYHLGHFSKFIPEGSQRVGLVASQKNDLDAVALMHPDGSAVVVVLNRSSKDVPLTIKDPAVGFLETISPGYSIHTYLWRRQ
Summary of the method: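 Normal human glucocerebrosidase (0.2 nM) with blue fluorogenic substrate (80 uM final) in citrate/phosphate pH 5.9 with 10mM sodium taurocholate, 0.01% tween-20; 40 min RT, NaOH/glycine stop; fluorescence Ex 365/Em 440; AC50 from a titration from 0.6 nM upwards.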

[2] = AP1 Signaling Pathway (AID 357; active means well fitted curve in either direction with a large enough effect, not every such curve was filed as active); settings: ME-180 AP-1-bla reporter, EGF-induced, beta-lactamase ratio, 5 h; at 7.69 µM (top of the series) unless noted
Summary of the method: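 AP-1-bla ME-180 cells with beta-lactamase reporter under AP-1 response element, stimulated with EC50 EGF; compounds titrated, 5 hours at 37 degrees Celsius. CCF4 read at 460/530 nm ratio; positive and negative modulators judged by AC50.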

[3] = biological target: Cytochrome P450 1A2 (Homo sapiens) (UniProt P05177); test: p450-cyp1a2 (AID 410; calls by dose curve; further: potency means the concentration at half of the fitted maximal effect); settings: recombinant CYP1A2, luciferin-ME demethylation, luminescence; series mostly up to 57 µM
Cytochrome P450 1A2 (Homo sapiens), sequence (P05177 whole entry, looked up): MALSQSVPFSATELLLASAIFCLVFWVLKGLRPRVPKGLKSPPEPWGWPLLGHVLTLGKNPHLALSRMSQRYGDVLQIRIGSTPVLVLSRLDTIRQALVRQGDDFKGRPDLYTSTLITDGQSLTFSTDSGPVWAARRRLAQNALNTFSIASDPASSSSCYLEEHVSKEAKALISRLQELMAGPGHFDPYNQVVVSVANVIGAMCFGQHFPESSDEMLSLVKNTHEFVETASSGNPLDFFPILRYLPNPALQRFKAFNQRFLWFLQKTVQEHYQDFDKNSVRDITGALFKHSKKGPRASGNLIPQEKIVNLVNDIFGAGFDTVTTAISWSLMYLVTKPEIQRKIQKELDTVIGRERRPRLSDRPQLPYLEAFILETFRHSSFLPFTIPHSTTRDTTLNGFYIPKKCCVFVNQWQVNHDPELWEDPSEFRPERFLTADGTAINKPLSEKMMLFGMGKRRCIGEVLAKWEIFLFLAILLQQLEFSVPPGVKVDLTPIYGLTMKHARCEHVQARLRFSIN
Summary of the method: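 Read-out is luminescence from luciferin produced by CYP1A2 demethylation of Luciferin-ME (100uM, at Km). Detection reagent stopped the 60 min NADPH-dependent reaction; signals were normalized to 57 uM furafylline.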

[4] = NFAT Signaling Pathway (AID 444; active means well fitted curve in either direction with a large enough effect, not every such curve was filed as active;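 further: carbachol stimulus at about its EC50 of 1 µM final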); settings: Jurkat NFAT-bla M1, carbachol, beta-lactamase ratio, 5 h; at 7.69 µM (top of the series) unless noted
Summary of the method: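 Jurkat cells with NFAT-driven β-lactamase reporter and co-expressed M1 receptor, stimulated with carbachol (final 1 uM, ~EC50), compound titration, 5 h at 37 °C. CCF4 loaded 1 h at RT; 460/530 nm ratio gave %activity and AC50.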

[5] = biological target: Glucocorticoid receptor (Homo sapiens) (UniProt P04150); test: GR-GFP Redistribution (AID 450;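 active means compounds whose dose series gives a full or clear partial fitted curve of increased nuclear translocation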; further: potency means the concentration at half of the fitted maximal effect); settings: U2OS GR-GFP nuclear translocation, laser cytometry, 2 h
Glucocorticoid receptor (Homo sapiens), sequence (P04150 whole entry, looked up, the tested form may be a part): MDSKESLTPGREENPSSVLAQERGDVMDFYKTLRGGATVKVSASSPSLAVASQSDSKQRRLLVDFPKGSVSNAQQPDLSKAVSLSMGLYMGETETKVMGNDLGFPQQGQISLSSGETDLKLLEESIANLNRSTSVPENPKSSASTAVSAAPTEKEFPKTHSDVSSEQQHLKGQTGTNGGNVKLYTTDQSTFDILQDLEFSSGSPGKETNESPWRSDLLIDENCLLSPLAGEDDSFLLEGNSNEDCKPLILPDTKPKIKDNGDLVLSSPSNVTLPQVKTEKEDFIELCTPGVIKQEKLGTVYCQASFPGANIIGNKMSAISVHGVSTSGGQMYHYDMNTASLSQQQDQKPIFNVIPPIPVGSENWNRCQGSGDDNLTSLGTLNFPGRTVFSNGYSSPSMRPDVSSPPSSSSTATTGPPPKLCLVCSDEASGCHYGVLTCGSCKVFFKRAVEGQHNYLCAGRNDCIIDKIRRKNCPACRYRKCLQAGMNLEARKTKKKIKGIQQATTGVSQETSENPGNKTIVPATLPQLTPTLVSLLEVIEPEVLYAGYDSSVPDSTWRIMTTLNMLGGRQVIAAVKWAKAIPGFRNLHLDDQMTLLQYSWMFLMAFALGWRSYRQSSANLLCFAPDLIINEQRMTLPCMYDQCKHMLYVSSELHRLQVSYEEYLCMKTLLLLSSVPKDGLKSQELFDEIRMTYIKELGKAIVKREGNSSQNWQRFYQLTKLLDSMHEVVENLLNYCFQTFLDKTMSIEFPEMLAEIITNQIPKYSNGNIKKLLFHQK

[6] = biological target: Glucocorticoid receptor (Homo sapiens) (UniProt P04150); test: GR-EFC Redistribution (AID 451; calls by dose curve; further: potency means the concentration at half of the fitted maximal effect); settings: CHO-K1 GR-EFC translocation, beta-gal luminescence, 2 h
Summary of the method: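 CHO-K1 cells expressing nuclear EA and GR-ED fragments of b-gal; compounds titrated up to 46 uM final, 2 h at 37 C. GR nuclear translocation read as complemented b-gal luminescence after 1 h RT detection.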

[7] = biological target: Mitogen-activated protein kinase 10 (Mus musculus) (UniProt Q61831); test: JNK3 AlphaScreen Assay (AID 530; active means well fitted curve in either direction with a large enough effect, not every such curve was filed as active;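 further: kinase came from lysate of stimulated human HepG2 cells; signal reports phosphorylation of biotinylated GST-cJun 1-79 at Ser73 with 10 µM ATP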); settings: JNK3 lysate, c-Jun phosphorylation; series mostly up to 57.1 µM
Summary of the method: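 HepG2 lysate (IL-1b/TNFa pre-activated) + biotin-GST-cJun 1-79 + anti-pSer73 cJun; cpd titration, 15 min RT; ATP 10 uM start; Tris pH 7.6, MgCl2, DTT, vanadate; beads in EDTA buffer; AlphaScreen.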

[8] = biological target: Cytochrome P450 3A4 (Homo sapiens) (UniProt P08684); test: qHTS Assay for Inhibitors and Substrates of Cytochrome P450 3A4 (AID 884); settings: recombinant CYP3A4, Luciferin-PPXE luminescence; series mostly up to 57.1 µM; further: potency means the concentration at half of the fitted maximal effect; nearly all actives have a fitted effect of over 50% in size
Cytochrome P450 3A4 (Homo sapiens), sequence (P08684 whole entry, looked up, canonical isoform): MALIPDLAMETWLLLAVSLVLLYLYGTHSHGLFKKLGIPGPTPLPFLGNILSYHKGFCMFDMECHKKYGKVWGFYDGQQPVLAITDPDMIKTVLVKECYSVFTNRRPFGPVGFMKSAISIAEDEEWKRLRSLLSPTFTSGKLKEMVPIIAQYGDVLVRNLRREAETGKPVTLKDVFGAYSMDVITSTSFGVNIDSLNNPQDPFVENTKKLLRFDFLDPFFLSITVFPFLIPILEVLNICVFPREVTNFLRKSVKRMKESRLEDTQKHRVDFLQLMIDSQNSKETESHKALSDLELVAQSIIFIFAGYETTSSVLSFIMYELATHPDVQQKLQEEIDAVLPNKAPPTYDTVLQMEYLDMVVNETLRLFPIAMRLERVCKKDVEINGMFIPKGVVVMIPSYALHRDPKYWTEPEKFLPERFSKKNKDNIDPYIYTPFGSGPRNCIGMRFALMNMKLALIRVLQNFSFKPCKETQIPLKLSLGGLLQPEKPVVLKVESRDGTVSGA
Summary of the method: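 Luminescent readout of luciferin produced by CYP3A4 (20 nM) dealkylation of Luciferin-PPXE, 25 uM (its KM). NADPH-driven reaction ran 60 min at RT after 10 min compound preincubation; data scaled to 57 uM ketoconazole as 100% inhibition.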

[9] = biological target: Cytochrome P450 3A4 (Homo sapiens) (UniProt P08684); test: qHTS Assay for Activators of Cytochrome P450 3A4 (AID 885); settings: recombinant CYP3A4, Luciferin-PPXE luminescence, 60 min; series mostly up to 57.1 µM; further: nearly all actives have a fitted effect of over 65% in size
Summary of the method: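 CYP3A4 activity: Luciferin-PPXE O-dealkylation, 25uM substrate, 200mM KPO4, RT throughout. Read-out is luciferase luminescence; higher values reflect activation.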

[10] = qHTS Assay for Identification of Small Molecule Agonists for Hypoxia Response Element Signaling Pathway (AID 914; active means well fitted activation curve with a large enough effect in the signal ratio, with a control signal flat, not every such curve was filed as active; the % refers to the signal ratio); settings: ME-180 (cervical carcinoma) HRE-bla reporter, beta-lactamase ratio, CoCl2, 17 h; activation: active compounds read high
Summary of the method: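 Read-out: CCF4 FRET ratio of 460nm to 530nm emission (excitation 405nm) after 2.5 hours at room temperature, taken from HRE-bla ME-180 cells that had been exposed to compound and EC50 CoCl2 for 17 hours.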

[11] = biological target: Dual specificity protein kinase CLK4 (Homo sapiens) (UniProt Q9HAZ1); test: qHTS Assay for Inhibitors of CDC-like Kinase 4 (ADP-FP Assay) (AID 1795); settings: Transcreener ADP fluorescence polarization; series mostly up to 50 µM;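 further: recombinant human CLK4 phosphorylating RS repeat peptide at 1 µM ATP; nearly all actives have a fitted effect of over 60% in size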
Dual specificity protein kinase CLK4 (Homo sapiens), sequence (Q9HAZ1 whole entry, looked up): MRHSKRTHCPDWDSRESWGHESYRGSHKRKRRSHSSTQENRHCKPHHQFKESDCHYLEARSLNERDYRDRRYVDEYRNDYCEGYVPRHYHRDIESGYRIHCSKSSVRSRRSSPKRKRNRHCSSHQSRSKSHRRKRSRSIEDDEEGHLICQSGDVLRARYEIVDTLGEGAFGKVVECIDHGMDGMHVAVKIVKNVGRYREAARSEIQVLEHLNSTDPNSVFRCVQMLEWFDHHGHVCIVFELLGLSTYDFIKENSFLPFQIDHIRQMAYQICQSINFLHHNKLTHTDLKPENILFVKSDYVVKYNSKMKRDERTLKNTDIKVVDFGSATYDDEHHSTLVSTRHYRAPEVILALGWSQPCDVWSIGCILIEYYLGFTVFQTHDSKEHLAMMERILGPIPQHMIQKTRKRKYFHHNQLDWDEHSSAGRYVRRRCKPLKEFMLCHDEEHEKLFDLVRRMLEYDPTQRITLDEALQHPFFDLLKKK
Summary of the method: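 Clk4 6.25 nM; RS peptide 100 uM; ATP 1 uM; 25 mM Tris pH 7.5, 10 mM MgCl2; 1 h reaction. ADP detected via antibody/orange tracer FP displacement; TG003 positive control.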

[12] = biological target: Ubiquitin carboxyl-terminal hydrolase 1 (Homo sapiens) (UniProt O94782); test: Inhibitors of USP1/UAF1: Pilot qHTS (AID 504865); settings: purified USP1/UAF1, Ub-rhodamine cleavage fluorescence; series mostly up to 54.9 µM;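 further: rhodamine fluorescence freed from ubiquitin-rhodamine substrate followed over time; top concentration of the series differs between compounds; nearly all actives have a fitted effect of over 35% in size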
Ubiquitin carboxyl-terminal hydrolase 1 (Homo sapiens), sequence (O94782 whole entry, looked up): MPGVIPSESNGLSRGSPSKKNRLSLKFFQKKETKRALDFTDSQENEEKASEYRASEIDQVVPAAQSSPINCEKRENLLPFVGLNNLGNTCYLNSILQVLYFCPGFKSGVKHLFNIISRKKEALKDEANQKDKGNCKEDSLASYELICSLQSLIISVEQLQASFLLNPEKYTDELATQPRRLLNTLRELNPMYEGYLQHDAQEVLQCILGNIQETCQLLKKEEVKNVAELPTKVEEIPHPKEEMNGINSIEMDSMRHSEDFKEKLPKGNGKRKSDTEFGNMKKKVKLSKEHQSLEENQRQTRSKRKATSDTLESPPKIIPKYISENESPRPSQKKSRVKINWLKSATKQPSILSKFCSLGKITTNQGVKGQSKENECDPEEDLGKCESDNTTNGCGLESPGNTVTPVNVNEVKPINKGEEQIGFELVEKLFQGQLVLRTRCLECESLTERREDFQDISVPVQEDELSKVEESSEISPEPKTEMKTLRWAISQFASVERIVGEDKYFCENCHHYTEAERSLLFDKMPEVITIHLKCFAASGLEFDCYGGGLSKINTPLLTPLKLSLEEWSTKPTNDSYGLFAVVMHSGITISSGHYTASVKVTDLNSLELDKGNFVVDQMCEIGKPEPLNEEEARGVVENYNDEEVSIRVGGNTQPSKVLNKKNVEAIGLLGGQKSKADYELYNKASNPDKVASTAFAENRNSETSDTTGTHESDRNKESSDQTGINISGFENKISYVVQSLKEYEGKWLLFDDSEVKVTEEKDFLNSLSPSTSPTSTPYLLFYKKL
Summary of the method: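 In 50mM HEPES pH 7.8 containing 0.5mM EDTA, 1mM TCEP, 0.1 mg/ml BSA and 0.01% Tween-20, 1nM USP1/UAF1 is exposed to compound for 15 min, then Ub-Rho (150nM final) is added and fluorescence is read over time.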

[13] = HepG2 viability counterscreen (readout 2: ATP content) against the NCATS DSHEA and TCM libraries (AID 1794840); settings: ATP content luminescence; series mostly up to 27.3 µM
Summary of the method: (§1)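 Same wells read twice: first fluorescence from cleaved GF-AFC substrate (25 uM final, 30 min, 37C) for live-cell protease, then CellTiter-Glo luminescence after 30 min at room temperature for ATP. HepG2 cells were exposed ~24 h to substances.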

[14] = HepG2 viability counterscreen (readout 1: protease activity) against the NCATS DSHEA and TCM libraries (AID 1794841); settings: qHTS concentration series; series mostly up to 27.3 µM;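 further: cells exposed to compounds for about 24 h before the protease read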
Summary of the method: as §1

[15] = biological target: Cytochrome P450 3A4 (Homo sapiens) (UniProt P08684); test: qHTS for inhibitors of CYP3A4 against the NCATS DSHEA and TCM libraries (AID 1919971); settings: recombinant CYP3A4 enzyme activity, luminescence qHTS; series mostly up to 34.1 µM;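 further: inhibition lowers luminescence from luciferin made by CYP3A4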
Summary of the method: (§2)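 Isoform-specific enzyme and substrate levels; enzyme-free wells as background. Reaction: 1x NADPH regenerating system, 30-45 min, room temperature, shielded from light; luminescent detection reagent added, 30 min.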

[16] = biological target: Cytochrome P450 2D6 (Homo sapiens) (UniProt P10635); test: qHTS for inhibitors of CYP2D6 against the NCATS DSHEA and TCM libraries (AID 1919972); settings: CYP2D6 enzymatic inhibition, luminescence qHTS; series mostly up to 34.1 µM
Cytochrome P450 2D6 (Homo sapiens), sequence (P10635 whole entry, looked up): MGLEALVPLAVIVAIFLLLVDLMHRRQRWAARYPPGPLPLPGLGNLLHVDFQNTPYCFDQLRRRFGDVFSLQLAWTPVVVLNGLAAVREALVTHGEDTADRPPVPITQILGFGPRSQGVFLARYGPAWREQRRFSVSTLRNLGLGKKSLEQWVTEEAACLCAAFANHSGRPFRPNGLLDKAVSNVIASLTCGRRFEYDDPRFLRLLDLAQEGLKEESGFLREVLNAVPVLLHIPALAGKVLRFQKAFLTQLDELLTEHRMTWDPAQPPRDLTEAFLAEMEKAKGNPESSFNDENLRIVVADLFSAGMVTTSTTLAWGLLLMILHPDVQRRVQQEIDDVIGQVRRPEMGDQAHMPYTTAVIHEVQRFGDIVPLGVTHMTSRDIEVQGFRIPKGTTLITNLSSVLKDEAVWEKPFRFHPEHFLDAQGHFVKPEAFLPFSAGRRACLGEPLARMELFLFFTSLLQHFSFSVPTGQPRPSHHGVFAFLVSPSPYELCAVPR
Summary of the method: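 qHTS, concentration–response format with most substances from 19.5 nM. CYP2D6 + pro-luciferin substrate, 15 min with compound, then 1x NADPH regen, 30–45 min RT dark. Glo detection 30 min, luminescence. Quinidine control.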

[17] = KB-3-1 P-gp reporter qHTS against the NCATS DSHEA and TCM libraries (AID 1919975); settings: KB-3-1 parental cells, CellTiter-Glo luminescence viability, 72 h; series mostly up to 26.1 µM
Summary of the method: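 KB-3-1 parental line, 1536-well qHTS: cells seeded, ~4 h attachment, pintool compound addition, ~72 h at 37C, then CellTiter-Glo, 30 min RT, luminescence. Concentration-response format.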

[18] = qHTS Counterscreen for compound interference against the NCATS DSHEA and TCM libraries (AID 1919978); settings: firefly luciferase detection reagent interference, luminescence;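 further: compounds preincubated with 1 µM D-luciferin or buffer before detection reagent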
Summary of the method: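 Compounds, titrated from 19.5 nM to 39.8 uM final, were pinned onto 1 uM D-luciferin or plain 100 mM potassium phosphate. After 15 min at room temperature, luciferin detection reagent was added for 30 min before the luminescence read.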

[19] = Dual reporter qHTS for agonist of Pregnane X Receptor (hPXR) against the NCATS DSHEA and TCM libraries: Fluorescence readout (AID 1920058); settings: PXR dual reporter cells; series mostly up to 40 µM
Summary of the method: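 In this qHTS counter-read, reporter-bearing HepG2 cells in charcoal-stripped serum received substances for approximately 24 h before viability was assessed fluorometrically with CellTiter-Fluor.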

[20] = biological target: Nuclear receptor subfamily 1 group I member 2 (Homo sapiens) (UniProt O75469); test: Dual reporter qHTS for antagonist of Pregnane X Receptor (hPXR) against the NCATS DSHEA and TCM libraries: Luminescence Readout (AID 1920060); settings: hPXR dual reporter cells, luciferase luminescence, antagonist mode; series mostly up to 40 µM;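 further: HepG2 cells carrying hPXR luciferase reporter stimulated with rifampicin at 2 µM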
Nuclear receptor subfamily 1 group I member 2 (Homo sapiens), sequence (O75469 whole entry, looked up): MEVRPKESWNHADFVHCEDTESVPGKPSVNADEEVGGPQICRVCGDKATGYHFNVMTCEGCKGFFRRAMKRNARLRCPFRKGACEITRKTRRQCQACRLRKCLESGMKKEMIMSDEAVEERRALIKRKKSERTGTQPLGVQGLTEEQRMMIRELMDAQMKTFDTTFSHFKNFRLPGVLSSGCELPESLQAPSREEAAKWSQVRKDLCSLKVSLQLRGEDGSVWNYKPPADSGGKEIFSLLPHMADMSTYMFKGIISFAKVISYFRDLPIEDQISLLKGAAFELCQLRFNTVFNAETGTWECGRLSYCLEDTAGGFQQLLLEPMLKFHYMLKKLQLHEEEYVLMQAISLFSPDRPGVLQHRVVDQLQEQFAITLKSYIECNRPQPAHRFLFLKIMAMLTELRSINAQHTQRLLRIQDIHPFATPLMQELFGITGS
Summary of the method: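 Antagonist mode: rifampicin 2 uM final co-added with compounds to hPXR-LucHepG2 cells for 24 h at 37C. Viability by CellTiter-Fluor, Ex/Em 405/540 nm, 1 h; reporter by ONE-Glo luminescence.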

[21] = biological target: Cytochrome P450 2C19 (Homo sapiens) (UniProt P33261); test: qHTS for inhibitors of CYP2C19 against the NCATS DSHEA and TCM libraries (AID 1919974); settings: CYP2C19 enzyme inhibition, luminescence qHTS; series mostly up to 34.1 µM;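 further: luminescence from luciferin released by CYP2C19 oxidation of a pro-luciferin substrate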
Cytochrome P450 2C19 (Homo sapiens), sequence (P33261 whole entry, looked up): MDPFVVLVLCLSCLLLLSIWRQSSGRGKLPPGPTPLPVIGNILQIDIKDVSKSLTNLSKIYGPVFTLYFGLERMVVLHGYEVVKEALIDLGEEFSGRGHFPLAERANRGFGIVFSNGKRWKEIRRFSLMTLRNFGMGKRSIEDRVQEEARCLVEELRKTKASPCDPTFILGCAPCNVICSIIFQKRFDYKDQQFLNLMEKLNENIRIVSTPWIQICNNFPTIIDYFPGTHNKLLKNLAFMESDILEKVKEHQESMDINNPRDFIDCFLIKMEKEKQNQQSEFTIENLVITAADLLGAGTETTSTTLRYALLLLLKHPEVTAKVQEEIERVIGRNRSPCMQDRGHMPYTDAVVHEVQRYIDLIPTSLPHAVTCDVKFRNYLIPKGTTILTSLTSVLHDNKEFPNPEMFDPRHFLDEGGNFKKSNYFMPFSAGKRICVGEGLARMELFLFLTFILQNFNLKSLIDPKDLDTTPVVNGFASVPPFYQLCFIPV
Summary of the method: as §2

[22] = biological target: Cytochrome P450 1A2 (Homo sapiens) (UniProt P05177); test: qHTS for inhibitors of CYPIA2 against the NCATS DSHEA and TCM libraries (AID 1919976); settings: recombinant CYP1A2 enzyme activity, luminescence; series mostly up to 37 µM;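 further: light from luciferin formed by CYP1A2 from a pro-luciferin substrate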
Summary of the method: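 Furafylline served as the plate control. Compounds met CYP1A2 and pro-luciferin substrate 15 min before NADPH regeneration solution (1x) was added; after 30-45 min at RT, P450-Glo reagent was added for 30 min and luminescence was measured.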

CN(C)c1nc(-c2cccc(NS(C)(=O)=O)c2)nc2ccccc12
Potency [1]: > 11.4 µM
activity change, negative = inhibition [2]: 11.2%
Potency [3]: 0.501 µM (active)
activity change, negative = inhibition [4]: 10.8%
Potency [5]: > 46 µM
Potency [6]: > 46 µM
Potency [7]: inactive
Potency [8]: 6.31 µM (active)
outcome [9]: inactive
activation [10]: 22.5%
Potency [11]: inactive
Potency [12]: inactive

CCCCCC/C=C/CCCCCCCCCC(=O)O
outcome [13]: inactive
outcome [14]: inactive
Potency [15]: inactive
Potency [16]: inactive
outcome [17]: inactive
max response [18]: 3.83%
outcome [19]: inactive
outcome [20]: inactive

Cc1ccc(O)c(O)c1
outcome [13]: inactive
outcome [14]: inactive
Potency [15]: inactive
Potency [16]: inactive
Potency [21]: inactive
outcome [17]: inactive
Potency [22]: inactive
max response [18]: -0.684%
outcome [19]: inactive
outcome [20]: inactive
